These results are taken from paper PMC5540273 (PLoS ONE, 2017).

Among the test systems are NLK; PAK1; PAK2; PAK3; PAK4; PAK6; PAK7; PDGFRA; PDGFRB; PDPK1; PFTAIRE2; PHKG1; PHKG2; PIK3C2B.
Common to all, as to conditions: concentration: 1 μM, replicates: in singlicate; n = 1
For the next experiment, the system named is T1, NIM1.
T1 construct: gene MGC42105

The next experiment deals with T2, OSR1.
T2 construct: gene OXSR1

The next experiment concerns T3, PCTK1.
T3 construct: gene CDK16

For another experiment, the system named is T4, PCTK2.
T4 construct: gene CDK17

Another experiment relates to T5, PCTK3.
T5 construct: gene CDK18

For another experiment, the system named is T6, PFTK1.
T6 construct: gene CDK14
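Further: KINOMEscan kinase panel screen.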

With `CN(c1ccc2c(c1)nc(NCc1ccccc1)n2C)c1ccnc(Nc2ccc(CS(C)(=O)=O)cc2)n1.Cl` [GW811603], the “%Inh” value with NIM1 amounted to 22%; with NLK, 0%; in the experiment with OSR1, 0%; in the experiment with PAK1 it was 0%; in the experiment on PAK2, 0%; in the experiment on PAK3 it was 42%. The “%Inh” value worked out at 22% in the experiment on PAK4; 13% in the experiment on PAK6; 2% with PAK7; 0% in the experiment with PCTK1; 0% in the experiment with PCTK2; 0% with PCTK3. Also, the “%Inh” value is recorded as 99.8% in the experiment on PDGFRA; 100% in the experiment with PDGFRB; 0% with PDPK1; 38% in the experiment with PFTAIRE2; 0% in the experiment with PFTK1; 8% with PHKG1. For the same compound, the “%Inh” value with PHKG2 and in the experiment on PIK3C2B was 0% in each case.
`Cc1ccc(NC(=O)c2ccc(Cl)c(Cl)c2)cc1-c1ccc(C(=O)Nc2ccncc2)cc1` [GSK1398460]: the “%Inh” value with NIM1 worked out at 0%; in the experiment on NLK, 43%; in the experiment on OSR1, 6%; with PAK1, 19%; with PAK2, 19%; in the experiment on PAK3, 20%. Further, the “%Inh” value is 0% in the experiment with PAK4; 0% with PAK6; 1% with PAK7; 0% in the experiment with PCTK1; 0% with PCTK2; 25% in the experiment with PCTK3. Also, the “%Inh” value in the experiment with PDGFRA is on record as 94.6%; with PDGFRB it was 100%; in the experiment on PDPK1, 27%; in the experiment on PFTAIRE2 it was 23%; in the experiment on PFTK1 it was 1%; in the experiment on PHKG1, 0%. The “%Inh” value with PHKG2 and in the experiment with PIK3C2B was 0% each time.
Regarding `COC(=O)Nc1nc2cc(Oc3ccc(NC(=O)Nc4cccc(SC)c4)cc3)ccc2[nH]1.Cl` [GW697999], the “%Inh” value in the experiment with NIM1 amounted to 32%; in the experiment with NLK, 0%; in the experiment on OSR1, 15%; in the experiment on PAK1, 0%; in the experiment with PAK2 it was 0%; in the experiment on PAK3 it was 29%. In addition, the “%Inh” value in the experiment on PAK4 came out at 0%; in the experiment on PAK6 it was 0%; in the experiment on PAK7, 0%; in the experiment with PCTK1, 3%; in the experiment with PCTK2, 6%; with PCTK3, 26%. Also, the “%Inh” value in the experiment with PDGFRA is reported as 99.4%; with PDGFRB, 100%; in the experiment with PDPK1, 0%; in the experiment with PFTAIRE2, 15%; with PFTK1 it was 20%; with PHKG1 it was 3%. Also, the “%Inh” value stood at 34% with PHKG2 and 0% in the experiment on PIK3C2B.
In the case of `COc1ccc(C2=C(Nc3cccc(O)c3)C(=O)NC2=O)cc1` [SB-390766], the “%Inh” value with NIM1 was determined as 0%; with NLK, 35%; in the experiment with OSR1, 4%; in the experiment with PAK1, 15%; in the experiment on PAK2, 12%; in the experiment on PAK3 it was 30%. Besides, the “%Inh” value came to 0% in the experiment with PAK4; 10% in the experiment on PAK6; 0% with PAK7; 5% in the experiment on PCTK1; 0% with PCTK2; 16% in the experiment with PCTK3. Besides, the “%Inh” value was 0% in the experiment on PDGFRA; 26% in the experiment on PDGFRB; 0% in the experiment on PDPK1; 4% in the experiment on PFTAIRE2; 13% in the experiment on PFTK1; 0% in the experiment on PHKG1. For the same compound, the “%Inh” value is 21% in the experiment on PHKG2 and 0% in the experiment with PIK3C2B.
